Hit rate of the full screen: of about 63,000 compounds, about 1,100 (1.7%) were called active. The sample holds actives, similar compounds and a random draw of the others, so the mix is not that of the screen. Entries with a potency or affinity are not part of this list. A number with no mark means an inactive call.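 How the source made its calls: active means compounds whose percent cytotoxicity in the single-dose primary screen, scaled between solvent and toxic-drug controls, exceeds 50; inactive means the rest.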

A short description of the test: viability loss of HPDE-C7K cells – cell-based, fluorescence, HTS, primary screen (AID 431).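 Further: 0% = DMSO solvent wells and 100% = doxorubicin-treated wells.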 Conditions: HPDE-C7K KRASV12 cells, Alamar Blue viability, 48 h; at 10 µM; stronger effect = higher value.
For the compound `OCCNCc1ccc(OC2CCCC2)cc1`, the cytotoxicity was 5.4%.
As for `COc1cccc(N2CCN(c3ncnc4c3[nH]c3ccc(F)cc34)CC2C)c1` (stereo unspecified), the cytotoxicity was 121% (active).
On to `COc1cccc(-c2nc(N3CCCCC3)c3ccccc3n2)c1O`, for which the cytotoxicity is -18.8%.
With `CCOC(=O)C1=C(CS(=O)(=O)c2ccccc2)NC(=O)NC1c1ccccc1OCC` (stereo unspecified), the cytotoxicity is -3.7%.
For the compound `COc1cc(C(=O)Oc2c(CN3CCOCC3)cc(Cl)c3cccnc23)cc(OC)c1OC`, the cytotoxicity was 18.4%.
With `CCc1nc(N2CCN(C(=O)c3ccccc3)CC2)c(C#N)c2c1COC(C)(C)C2`, the cytotoxicity was 5.9%.
In the case of `Cc1cccc2cc(C#N)c(N3CCN(C)CC3)nc12` it was 1.8%.
In the case of `CCN1CCCC1CNc1ncnc2c1[nH]c1ccc(Cl)cc12` (stereo unspecified), the cytotoxicity is 10.9%.
Then `Cc1ccc(Nc2nc(N)nc(CN3CCN(C)CC3)n2)cc1C`, with -27.5%; and `COc1ccccc1N1CCN(CCC(=O)Nc2ccc3c(c2)OCO3)CC1`, with 7.5%.
As for `CC(=O)c1cc2c(cc1NC(=O)CSc1nnc(C)s1)OCO2`, the cytotoxicity is 11.3%.
As for `CC(C)c1ccc(NC(=O)c2cnn(-c3ccccc3)c2NC(=O)c2ccco2)cc1`, the cytotoxicity is 0.3%.
Then `Cc1ccc(C(=O)CSc2nnc(CNc3ccc(C)cc3C)n2Cc2ccco2)cc1`, with 30.1%; and `Cc1ccc2[nH]c3c(c2c1)CN(C(=O)CN1CCN(c2ccccc2)CC1)CC3`, with 24.5%; and `COC(=O)c1ccc(CSc2nc3scc(-c4cccs4)c3c(=O)[nH]2)o1`, with 50.4% (active).
With `CC(C)CC(=O)Nc1c2c(nn1-c1ccc(F)cc1)CSC2`, the cytotoxicity is -0.6%.
Take `Oc1ccc2ccccc2c1/C=N/n1cnnc1`: the cytotoxicity is 18.6%.
Turning to `COc1ccc(-c2cc(C(F)F)n3ncc(C(=O)NCCCN4CCCC4=O)c3n2)cc1`, the cytotoxicity is -8.7%.
Regarding `Cn1nc(CC(=O)Nc2cccc3ncccc23)c2ccccc2c1=O`, the cytotoxicity was -4.3%.
Regarding `O=C1c2oc3ccccc3c(=O)c2C(c2cccc(Br)c2)N1Cc1ccco1` (stereo unspecified), the cytotoxicity was 5.4%.
In the case of `CCCn1c(SCC(=O)Nc2sc(C)c(C)c2C(=O)OCC)nc2c1c(=O)n(C)c(=O)n2C` it was 0.3%; in that of `Cc1ccc(S(=O)(=O)c2cc3c(=O)n4ccccc4nc3n(Cc3ccco3)c2=N)cc1`, 30.2%; in that of `O=C(c1ccc(CN2CCc3ccccc3C2)cc1)N1CCCCC1`, -21.9%.
As for `CCOC(=O)c1[nH]c2ccc(F)cc2c1NC(=O)CN1CCN(C/C=C/c2ccccc2)CC1`, the cytotoxicity is 65% (active).
As for `CCOC(=O)c1[nH]c(C)c(/C(O)=C2\C(=O)C(=O)N(CCCn3ccnc3)C2c2ccncc2)c1C` (stereo unspecified), the cytotoxicity is 11.3%.
Consider `C=CCn1cnc2c(c1=O)c1nc3ccccc3nc1n2-c1ccc(C)cc1`, for which the cytotoxicity was 13.4%.
On to `COC(=O)Cc1cc(=O)n(-c2nc3ccccc3s2)[nH]1`, for which the cytotoxicity was 87.9% (active).
Take `CN(Cc1cc2ccccc2[nH]c1=O)S(=O)(=O)c1ccccc1`: the cytotoxicity was -6.2%.
As to `CCN(CC)c1ccc2cc(-c3nc4ccccc4[nH]3)c(=O)oc2c1`, the cytotoxicity is 42.2%.
Turning to `O=C(Nc1ccncc1)c1ccccc1F`, the cytotoxicity is -14.5%.
As to `COCCOC(=O)c1[nH]c2c(c1C)C(=O)CC(c1ccc(N(C)C)cc1)C2` (stereo unspecified), the cytotoxicity is -10.1%.
On to `COc1ccc(CSc2nnc(N)s2)cc1F`, for which the cytotoxicity is 49.9%.
For the compound `Oc1ccccc1Nc1nc(NCC2CCCO2)c2ccccc2n1` (stereo unspecified), the cytotoxicity is 12.1%.
On to `Cc1cccn2c(=O)c3cc(C(=O)N4CCN(c5ccccc5)CC4)n(C)c3nc12`, for which the cytotoxicity is -5.9%.
As to `COc1ccc(-c2oc3ncnc(NCCCN4CCOCC4)c3c2-c2ccc(OC)cc2)cc1`, the cytotoxicity was 107% (active).
As to `Cc1ccc(C)c(S(=O)(=O)C(C#N)c2nc3ccccc3nc2N2CC(C)OC(C)C2)c1` (stereo unspecified), the cytotoxicity is 59.3% (active).
Regarding `CCNc1nc(NC(C)C)nc(N(C#N)Cc2ccccc2)n1`, the cytotoxicity was 3%.
In the case of `CCCCN(C)S(=O)(=O)c1ccc(C(=O)Nc2nnc(CSC)o2)cc1` it was -2%; in that of `Cc1ccc(Nc2nc(CSc3nnnn3-c3ccccc3)cs2)cc1`, 39.8%; in that of `CCCn1c(=O)c(C(=O)Nc2nnc(C)s2)c(O)c2ccccc21`, 62.2% (active).
As for `CCCCn1c(NC(=O)c2ccc(F)cc2)c(C#N)c2nc3ccccc3nc21`, the cytotoxicity was 87.7% (active).
In the case of `Cc1c(NCc2nc3ccccc3[nH]2)c(=O)n(-c2ccccc2)n1C` it was -7.6%.
In the case of `O=C(/C=C/Nc1cccc(O)c1)c1ccccc1`, the cytotoxicity is 15%.
Take `c1ccc(-n2nnnc2SCCCSc2nc3ccccc3s2)cc1`: the cytotoxicity is 2%.
In the case of `COc1ccccc1NC(=O)c1ccc(Cl)c(S(=O)(=O)N2CCOCC2)c1`, the cytotoxicity is -3.3%.
For `CCOC(=O)c1oc2ccc(Br)cc2c1CSc1nnc(C)s1`, the cytotoxicity was -7.5%.
Regarding `CCOc1ccc(NC(=O)Nc2ccc3nccnc3c2)cc1`, the cytotoxicity was 8.3%.
As for `CCC(C(=O)c1ccc(O)cc1)c1ccccc1` (stereo unspecified), the cytotoxicity is 18.5%.
As to `CCOC(=O)c1c(NC(=O)CSc2nnc(CNc3ccc(F)cc3)o2)sc(C)c1C`, the cytotoxicity is -12.6%.
On to `Cc1onc(-c2c(F)cccc2Cl)c1C(=O)OCC(=O)NCc1ccco1`, for which the cytotoxicity was 0.8%.
With `CN1CCN(S(=O)(=O)c2ccc(NC(=O)c3cccc(S(=O)(=O)N4CCCC4)c3)cc2)CC1`, the cytotoxicity is -54.2%.
With `Nc1cc(C(=O)N2CCCC2)cc(C(=O)N2CCCC2)c1`, the cytotoxicity was 6.7%.
On to `COc1ccc(S(=O)(=O)N(CC(=O)N2CCN(C)CC2)C2CCCCC2)cc1OC`, for which the cytotoxicity is 0.2%.
For the compound `CC(=O)Nc1nc(C)c(Oc2ccccc2)c(=O)[nH]1`, the cytotoxicity is 6.8%.
`CCOc1ccc(-c2nnn(CC(=O)Nc3cc(OC)ccc3OC)n2)cc1OCC`: the cytotoxicity is 70.6% (active).
Take `COc1ccc(C(=O)CSc2nnc(-c3ccccn3)n2Cc2ccco2)cc1`: the cytotoxicity was 5%.

For the origin of these results see PubChem BioAssay AID431 (Sanford-Burnham Center for Chemical Genomics, 2006).
